Rows were chosen to be rich in hits. Some 8.1% of all compounds tested hit in one or more screens of this group.
KB-3-1 tox: qHTS assay for MDR1-selective chemotherapeutics: Primary screen using the parental adenocarcinoma cell KB-3-1; KB-3-1 viability, CellTiter-Glo ATP luminescence, 72 h; Potency, µM (doses to about 46.1 µM), hits mostly cytotoxic; actives 1.4% (n = 400,000); AID 1347075, 2019; also: % is scaled to controls: 0 for no effect and ±100 for the full control effect; nearly all actives have a fitted effect of over 60% in size
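Here the drug-naive KB-3-1 line serves as comparator for MDR sub-line selectivity; cells received compound titrations, 72 h at 37 °C, then CellTiter-Glo readout.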
KB-V1 MDR tox: qHTS assay for MDR1-selective chemotherapeutics: Primary screen using the drug-selected MDR subline cells KB-V1; AID 1347076, 2019; Potency, µM (titrated, usually from 46.1 µM), actives largely listed as cytotoxic; actives 3.4% (n = 400,000); KB-V1 MDR cells viability, CellTiter-Glo, 72 h; also: % is scaled to controls: 0 for no effect and ±100 for the full control effect; nearly all actives have a fitted effect of over 60% in size
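KB-V1 MDR subline cells in DMEM (phenol-red free, 10% FBS) exposed to compounds in qHTS concentration series for 72 h at 37 degrees C. Viability read by CellTiter-Glo luminescence; concentration-effect curves fitted after normalization and correction.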
SW480 rerep: A quantitative high throughput screen for small molecules that induce DNA re-replication in SW480 colon adenocarcinoma cells; Potency, µM (doses to about 46.1 µM), without a hit: at the top dose re-replication activation, actives largely listed as activators; SW480 DNA re-replication, Hoechst DNA content imaging, 48 h; actives 1.8% (n = 340,000); also: % of control where 0% means no effect; nearly all actives have a fitted effect of over 55% in size
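Quantitative HTS format with DMSO vehicle controls; 48 hr drug incubation at 37 C, then 40 min Hoechst staining and scanning imager measurement at 405 nm excitation.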
MCF10A rereplic: A quantitative high throughput screen for small molecules that induce DNA re-replication in MCF 10a normal breast cells; MCF 10A DNA re-replication, Hoechst nuclear intensity, 48 h; Potency, µM (titrated, usually from 46.1 µM), for the others: top-dose activity, positive = re-replication, usual class: activators; actives 2.9% (n = 350,000); also: % of control where 0% means no effect; nearly all actives have a fitted effect of over 50% in size
ELG1 DNA repair: qHTS screen for small molecules that inhibit ELG1-dependent DNA repair in human embryonic kidney (HEK293T) cells expressing luciferase-tagged ELG1; HEK293T ELG1-luciferase reporter, luminescence, 16 h; DNA damage induced by 5-fluorouridine; actives 2.3% (n = 330,000); Potency, µM (titrated, usually from 46.1 µM), for inactives: at the top dose activity change, negative = inhibition, most hits filed as inhibitors; also: % is scaled to controls: 0 for no effect and ±100 for the full control effect; nearly all actives have a fitted effect of over 55% in size
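5-Fluorouridine DNA damage + compound/DMSO, 2,000 cells/well, 16 h, 37 °C/5% CO2. ONE-Glo, 30 min RT, luminescence. Readout = decrease in reporter signal.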
An asterisk follows results filed as active; i = inactive; ? = inconclusive; / = no result given; [ ] = another dose, or the depositor's remark. Calls follow the shape of the dose curve; as a rule, active = well fitted curve in the direction sought with a large enough effect; inconclusive = small, poorly fitted or top-dose-only effect, or another doubt; inactive = no such curve, though single readings can be large; an effect the other way counts as inactive or inconclusive. Potency is read from the fitted curve at half-maximal effect.

SMILES	KB-3-1 tox	KB-V1 MDR tox	SW480 rerep	MCF10A rereplic	ELG1 DNA repair
N#C/C=C/C(=C\Nc1ccc(Cl)cc1)S(=O)(=O)c1ccccc1	i	i	8.4%	?	0.8%
Cc1cc(Br)ccc1NC(=O)c1sc2ncnc(N3CCN(c4ccccn4)CC3)c2c1C	6.51µM*	?	14.6µM*	7.31µM*	?
C#CC(=O)CCC1CCCN1C(=O)OC(C)(C)C (stereo not given)	i	i	-3.4%	?	11.5%
COCC(O)Cn1ccnc1[N+](=O)[O-] (stereo not given)	i	i	/	/	/
Cc1cc(C)c(C#N)c(OCC(=O)c2ccc(Br)cc2)n1	i	5.8µM*	?	?	-3.0%
COc1ccccc1N1CCN(C(=O)c2[nH]c(C(F)(F)F)nc2-c2ccccc2)CC1	5.8µM*	?	/	/	/
COc1ccc(OCC(=O)Nc2cccc3ncccc23)cc1	i	?	-7.9%	0.9%	-11.3%
COCCn1c(C)cc(/C=C(\C#N)C(=O)OCC(=O)Nc2ccc(S(N)(=O)=O)cc2)c1C	i	i	-33.3%	16.4µM*	0.4%
O=C(N[C@@H](Cc1ccc(O)cc1)C(=O)O)c1ccncc1	?	i	-14.3%	-4.5%	/
COCCN1C(=O)N[C@@H](c2cccc(C(F)(F)F)c2)[C@@H](C(=O)OC)[C@H]1C	i	i	-5.1%	11.9%	/
Cc1c(C(=O)N(C)Cc2ccccc2)oc2c(Cl)cccc12	?	?	21.2%	18.4µM*	-0.1%
O=C(c1ccc2c(=O)n(Cc3ccc(Cl)cc3)c(=S)[nH]c2c1)N1CCCC1	i	i	30.7%	?	3.1%
Cc1ccc(C(=O)Nc2ccccc2Oc2ccccc2)cc1[N+](=O)[O-]	i	?	2.6%[9.22 µM]	0.0%	-6.5%
Clc1ccc(-n2ncc3c(NCc4cccnc4)ncnc32)cc1Cl	i	i	2.2%	-31.2%	?
CCOc1cc(/C=N/NC(=O)c2ccncc2)ccc1OS(C)(=O)=O	i	i	-3.6%	-6.8%	5.5%
COc1ccc(CCNC(=O)C/C(C)=N/NC(=O)COc2ccc(C)cc2Br)cc1OC	i	i	-7.1%	-2.7%	12.8%
COCc1ccc(-c2c(-c3ccsc3)oc(=O)c3cc(OC)c(OC)cc23)cc1	?	?	1.4%	3.66µM*	?
O=C(NCC1CCCO1)C(=O)N/N=C/c1ccc(O)c(Cl)c1 (stereo not given)	i	i	2.6%	-2.8%	9.7%
CN(C)c1ccc(/C=N/NC(=O)c2ccc3c(c2)OCO3)cc1	i	i	11.9%	-0.5%	?
CC(=O)N1CCN(c2ccc(NCc3ccc(-c4ccc(Br)cc4)o3)cc2)CC1	9.2µM*	i	13µM*	23.1µM*	-6.5%
COc1cccc(C(=O)C2CN(c3ccccc3)CC2c2ccc(Cl)cc2)c1 (stereo not given)	i	16.4µM*	?	25.9%	12.2%
Cc1nn(CC(=O)N2CCC(C)CC2)c(=O)c2cc3occc3n12	i	i	/	/	/
Cc1ccc(-c2ccc(/C=C3\SC(N4CCOCC4)=NC3=O)o2)cc1	i	i	18.4µM*	23.1µM*	?
Cc1c(CCC(=O)N[C@@H](C)C(=O)O)c(=O)oc2c(C)c3oc4c(c3cc12)CCCC4	i	i	-5.3%	-13.9%	11.8%
O=[N+]([O-])c1cc(/C=N/NC(=S)Nc2ccccc2Cl)ccc1Cl	18.4µM*	?	4.8%	?	-0.4%
SMILES	KB-3-1 tox	KB-V1 MDR tox	SW480 rerep	MCF10A rereplic	ELG1 DNA repair
Cc1ccc(NC(=O)CN(C)CC(=O)Nc2ccc(F)c(Cl)c2)cc1	i	i	-3.9%	20.6µM*	9.0%
CC(=O)c1cccc(CN2CCC(CO)(CCCc3ccccc3)CC2)c1	i	?	-3.3%	11.7%	-4.6%
CCOC(=O)C1Cc2cc3c(cc2C1=O)CC(C(=O)OCC)C3=O (stereo not given)	/	/	/	/	5.9%
COC(=O)c1sccc1NC(=O)c1ccc(C)o1	i	i	-3.6%	-5.1%	-10.9%
Cc1cc(NC(=O)c2cc(-c3cccs3)nc3ccccc23)no1	20.6µM*	?	134.1%	?	?
Clc1ccc(CNc2ccc(CNc3ncn[nH]3)cc2)cc1	?	18.4µM*	2.6%	11.1%	10.1%
O=C(NCCN1CCOCC1)C1CCC(CNS(=O)(=O)c2ccc(Cl)cc2)CC1 (stereo not given)	i	i	3.9%	16.4µM*	-10.2%
COc1ccc2nc(N3C(=O)C(O)=C(C(=O)c4ccco4)C3c3ccc(OC)c(OC)c3)sc2c1 (stereo not given)	i	i	/	/	/
COCCn1c(SCc2nnc(-c3ccccc3)o2)nc2sc3c(c2c1=O)CCC3	i	6.51µM*	1.1%	25.0%	10.9%
O=C(NC1CCCCC1)C(c1ccc2ncccc2c1)N(Cc1ccccc1)C(=O)c1cccs1 (stereo not given)	i	23.1µM*	?	?	-27.7%
CC(=O)N1CCC2(CC1)CC(=O)c1cc(OCC(=O)N3CCCC3)ccc1O2	i	i	1.9%	-5.0%	9.4%
CC/C(=N\Nc1ccc([N+](=O)[O-])cc1)c1ccccc1	i	i	?	16.4µM*	?
COC(=O)C1C=CC(OC2OC(COC(C)=O)C(OC(C)=O)C(OC(C)=O)C2OC(C)=O)n2c(=O)n(-c3ccccc3)c(=O)n21 (stereo not given)	?	5.17µM*	?	1.64µM*	/
COc1cc(SC)ccc1C(=O)Nc1ccc(C)cc1C	i	9.2µM*	0.6%	?	?
CCOC(=O)C1=Nc2ccccc2C1=[N+]=[N-]	?	2.59µM*	?	2.59µM*	?
CCCCNC(=O)O[C@@H]1C[C@H]2CCCC(=O)N3CC[C@@H](C1)[C@@H]23	i	?	-6.4%	-5.6%	?
CN(Cc1nc(-c2ccncc2)no1)S(=O)(=O)c1ccccc1	i	i	-2.4%	-0.2%	5.4%
O=S(=O)(Nc1cccnc1)c1ccc(F)cc1	i	i	-0.4%	2.0%	11.7%
Nc1ccc(C(=O)NCCCSc2ccccc2)cc1[N+](=O)[O-]	?	i	-6.2%	8.2%	-2.8%
Cc1ccc(C2C=C(c3ccccc3OC(F)F)Nc3ncnn32)cc1 (stereo not given)	?	20.6µM*	-205.5%	13.5%	-10.1%
COCCCNC(=O)c1sc2ncnc(N3CCc4ccccc4C3)c2c1C	?	i	20.6µM*	14.6µM*	8.2µM*
O=C(/C=C/c1cccc(F)c1)OCC(=O)N1CCCC1	i	i	8.2µM*	?	0.8%
